# PLK1 PBD block: qHTS for Inhibitors of PLK1-PDB (polo-like kinase 1 - polo-box domain): Primary Screen; Plk1 PBD binding of FITC phosphopeptide, fluorescence polarization; Potency, µM, inactives show max response, negative = inhibition, most hits filed as inhibitors; AID 720504, 2013; actives 2.8% (n = 360,000); further: series mostly up to about 57 µM; on the % scale 0 is the no-effect control and ±100 the full control effect; nearly all actives have a fitted effect of over 65% in size
# Target sequence (P53350 whole entry, looked up, the tested form may be a part): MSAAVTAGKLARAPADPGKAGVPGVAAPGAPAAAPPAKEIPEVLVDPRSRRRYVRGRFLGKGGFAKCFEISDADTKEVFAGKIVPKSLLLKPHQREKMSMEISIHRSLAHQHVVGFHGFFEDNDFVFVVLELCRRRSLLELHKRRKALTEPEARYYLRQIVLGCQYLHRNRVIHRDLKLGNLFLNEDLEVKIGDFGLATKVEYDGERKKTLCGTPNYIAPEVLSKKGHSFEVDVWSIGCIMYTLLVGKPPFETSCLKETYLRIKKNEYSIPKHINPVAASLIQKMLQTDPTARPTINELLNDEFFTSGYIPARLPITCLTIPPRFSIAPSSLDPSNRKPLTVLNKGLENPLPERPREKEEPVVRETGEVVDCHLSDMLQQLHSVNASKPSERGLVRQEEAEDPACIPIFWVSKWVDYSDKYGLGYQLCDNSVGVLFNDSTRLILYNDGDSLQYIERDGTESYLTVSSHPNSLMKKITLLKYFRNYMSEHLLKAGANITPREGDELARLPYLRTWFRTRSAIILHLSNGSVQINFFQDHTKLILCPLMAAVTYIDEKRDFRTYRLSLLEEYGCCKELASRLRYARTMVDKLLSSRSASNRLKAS
# HP1b binding inh: HTS for Inhibitors of HP1-beta Chromodomain Interactions with Methylated Histone Tails; Chromobox protein homolog 1 (Homo sapiens), P83916; AlphaScreen HP1-beta / biotin-H3K9me3 peptide binding; Potency, µM (series often up to 114 µM), without a hit: at the top dose activity change, negative = inhibition, most hits filed as inhibitors; actives 0.56% (n = 390,000); further: nearly all actives have a fitted effect of over 70% in size
#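 AlphaScreen: HP1-beta (50 nM) preformed 30 min with biotin-H3(1-18)K9me3 peptide (50 nM) in PBS pH 7.4, 0.01% Tween-20. Compound added for 30 min at RT, then streptavidin donor/nickel chelate acceptor beads (10 ug/mL) for 30 min.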
# BAZ2B inh: qHTS Assay for Inhibitors of BAZ2B; Bromodomain adjacent to zinc finger domain protein 2B (Homo sapiens), Q9UIF8; AlphaScreen BAZ2B-H3K14Ac peptide displacement; Potency, µM (titrated, usually from 114 µM), inactives show at the top dose activity change, negative = inhibition, hits mostly inhibitors; actives 4.4% (n = 360,000); AID 504333, 2011; further: on the % scale 0 is the no-effect control and ±100 the full control effect; nearly all actives have a fitted effect of over 60% in size
#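 Multi-concentration screen (max 110 uM) measuring displacement of acetylated histone H3 peptide from BAZ2B by AlphaScreen, using 50 nM protein, 50 nM peptide and 10 ug/mL streptavidin donor plus Ni-chelate acceptor beads.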
# G9a block: qHTS Assay for Inhibitors of Histone Lysine Methyltransferase G9a; Potency, µM (doses to about 102 µM), for inactives: at the highest dose activity, negative = inhibition, hits mostly inhibitors; actives 8.8% (n = 350,000); Histone-lysine N-methyltransferase EHMT2 (Homo sapiens), Q96KQ7; G9a H3K9 monomethylation, AlphaScreen, 2 h; further: on the % scale 0 is the no-effect control and ±100 the full control effect; nearly all actives have a fitted effect of over 75% in size
#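 Using a bead-based AlphaScreen, monomethylated H3K9 product from 2 h room-temperature reactions (G9a 20 nM, peptide 500 nM, SAM 20 uM) was detected with 0.5 ug/mL rabbit anti-H3K9me1 antibody.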
# JMJD2A Tudor inh: qHTS Assay for Inhibitors of JMJD2A-Tudor Domain; AlphaScreen JMJD2A-Tudor / H3K4me3 peptide binding; Potency, µM (highest dose often 114 µM), inactives show at the top dose activity change, negative = inhibition, actives largely listed as inhibitors; actives 4.4% (n = 390,000); further: on the % scale 0 is the no-effect control and ±100 the full control effect; nearly all actives have a fitted effect of over 50% in size
# VDR inhibitor: Inhibitors of the vitamin D receptor (VDR): qHTS; VDR-SRC2-3 peptide fluorescence polarization, 2 h; Potency, µM, without a hit: max response, negative = inhibition, actives largely listed as inhibitors; actives 0.93% (n = 400,000); AID 504847, 2011; further: on the % scale 0 is the no-effect control and ±100 the full control effect
#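 Measured by FP: displacement of SRC2-3 coactivator peptide from VDR by library compounds, following a two-hour ambient incubation.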
# An asterisk follows results filed as active; ? = inconclusive; / = not tested or not shown; [ ] = dose if it differs, or a comment. Only some compounds are listed: those with a hit (about 11% of all), similar ones and a draw of the others. The call rests on the fitted dose curve; in most records, active means well fitted curve in the direction sought with a large enough effect; inconclusive means small, poorly fitted or top-dose-only effect, or another doubt; inactive means no such curve, though single readings can be large; an effect the other way counts as inactive or inconclusive. Potency means the concentration at half of the fitted maximal effect.
SMILES,PLK1 PBD block,HP1b binding inh,BAZ2B inh,G9a block,JMJD2A Tudor inh,VDR inhibitor
Cn1ccc2cc(-c3ccc4ncnc(NCc5ccc6c(c5)OCO6)c4c3)ccc21,/,/,-37%,7%[12.7 µM],/,/
Cc1oc2cc3oc(=O)c(CCC(=O)NCCc4ccccc4F)c(C)c3cc2c1C,/,11%,-6%,3%[59 µM],-14%,5%
COC(=O)c1cn(C(=O)c2cc(C)cc(C)c2)c2ccccc12,21µM*,5%,9%,-1%[12.7 µM],1%[11.4 µM],-24%
CCOc1ccc(CC(=O)C2C(=O)CC(C)(C)CC2=O)cc1OCC,-4%,55%,?,10µM*,18µM*,-24%
O=C(NCCc1ccccc1)c1cc(-c2ccccc2)nc2n[nH]c(-c3ccccc3)c12,/,18%,-3%,0%[59 µM],-20%,-9%
Cc1cc(NC(=O)c2ccccc2)sc1C,?,14%,?,16µM*,-13%[11.4 µM],9%
O=c1[nH]c(CSc2nnc(Nc3ccccc3)s2)nc2ccccc12,27µM*,-6%,-5%,-4%,?,-30%
O=[N+]([O-])c1ccc(C2Nc3cccc4cccc(c34)N2)cc1,-7%,?,45µM*,28µM*,?,-21%
CCOC(=O)c1ccc(NC(=O)c2ccc(C)c(S(=O)(=O)N3CCOCC3)c2)cc1,27µM*,-18%,6%,-1%,1%[11.4 µM],-11%
Nc1nonc1-n1nnc(C(=O)N/N=C/c2ccc(Cl)cc2Cl)c1CN1CCCCC1,0%,53%,-5%,35µM*,-6%,12%
COC(=O)C(CC(=O)c1ccc(Br)cc1)n1cccn1 (stereo not drawn),-24%,8%,1%,40µM*,-10%,-11%
CS(=O)(=O)c1ccccc1C(=O)Nc1cccc2ncccc12,-6%,2%,6%,3%,-9%,-5%
CCOC(=O)C1=C(C)N=c2sc(=Cc3ccc(OCC(=O)O)cc3)c(=O)n2C1c1ccc(SC)cc1 (stereo not drawn),-20%,/,/,/,/,/
Oc1c(CN2CCN(c3ccccc3)CC2)cc(Br)c2cccnc12,-3%,40%,?,-9%[59 µM],-36%,-9%
Cc1ccc(SCC(=O)Nc2ccc(O)c(-c3nc4cc(C)ccc4o3)c2)cc1,/,68%,-11%,4%[59 µM],8%,15%
CCn1cc(C(=O)OCC(=O)Nc2cccc(C(C)=O)c2)c(=O)c2ccc(C)nc21,/,8%,-1%,-6%[59 µM],-11%,11%
COc1cccc(CN2CCN(C(=O)c3ccco3)CC2)c1,-5%,?,28µM*,20µM*,28µM*,-21%
O=C1[C@H]2[C@H](ON3CCCC[C@H]23)C(=O)N1c1cccc(C(F)(F)F)c1,-23%,-11%,-9%,-30%,-12%,1%
CCOC(=O)c1sc(NC(=O)c2ccco2)c(C#N)c1C,?,-4%,-3%,45µM*,2%,-5%
CC1CCCN(C(=O)c2cc3ccccc3cc2O)C1 (stereo not drawn),-5%,28%,-17%,9%,-13%,5%
Cc1nn(-c2ccccc2)c(N)c1N=O,-6%,27%,-15%,11%,-14%,-4%
C=CCn1c(SCC(=O)NC2CC2)nc2sc(CC)cc2c1=O,27µM*,17%,-8%,3%,?,-21%

# Screens (PubChem BioAssay)
